This assay addresses T1, Methionyl-tRNA synthetase, putative (Leishmania donovani (strain BPK282A1)) (UniProt E9BF75).
T1 sequence (whole entry): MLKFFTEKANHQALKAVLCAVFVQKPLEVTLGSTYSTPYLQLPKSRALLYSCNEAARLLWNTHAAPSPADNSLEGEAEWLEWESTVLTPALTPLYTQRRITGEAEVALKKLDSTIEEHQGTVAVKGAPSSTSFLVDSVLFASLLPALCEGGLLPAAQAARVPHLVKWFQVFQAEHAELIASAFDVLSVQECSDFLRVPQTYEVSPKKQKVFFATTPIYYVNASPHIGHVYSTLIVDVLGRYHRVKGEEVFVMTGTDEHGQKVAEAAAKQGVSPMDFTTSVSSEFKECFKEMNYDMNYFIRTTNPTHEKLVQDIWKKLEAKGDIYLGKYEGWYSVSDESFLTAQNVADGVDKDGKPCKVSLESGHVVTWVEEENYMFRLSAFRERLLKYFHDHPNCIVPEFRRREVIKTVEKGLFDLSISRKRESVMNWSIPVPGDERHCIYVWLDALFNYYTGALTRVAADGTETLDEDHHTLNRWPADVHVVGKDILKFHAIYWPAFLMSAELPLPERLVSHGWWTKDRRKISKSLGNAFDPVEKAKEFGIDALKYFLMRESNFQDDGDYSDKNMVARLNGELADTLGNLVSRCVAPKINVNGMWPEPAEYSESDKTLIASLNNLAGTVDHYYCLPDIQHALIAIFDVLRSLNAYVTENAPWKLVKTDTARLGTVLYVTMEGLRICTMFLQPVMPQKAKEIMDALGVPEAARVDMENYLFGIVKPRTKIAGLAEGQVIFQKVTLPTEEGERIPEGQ
Description: Leishmania donovani Methionine tRNA synthetase (LdMetRS):v7. Dose response assay. It counts as functional. The arrangement: conc 80 nM, time 150 minutes.

The record followed here is ChEMBL document CHEMBL3988442, “University of Dundee, Small-Polar-MMV Screening Library” (2021).

With `Cc1nc(Cc2ccc(F)cc2)cc(C2COCCN2)n1` (stereo not drawn), the PXC50 is, setting by setting: (BOTTOM 2.29407011, HILLSLOPE 1.165905826, MAX_EFFECT 59.72222222, TOP 100.0) 4.12; (BOTTOM 7.218737982, HILLSLOPE 1.406075807, MAX_EFFECT 57.71812081, TOP 100.0) 4.05; (MAX_EFFECT 41.7677643) below 4.

Turning to `OCCNc1nc(Nc2ccc(F)c(F)c2)nc2ccsc12`, the PXC50 is 5.18 (BOTTOM 1.719198718, HILLSLOPE 0.904710071, MAX_EFFECT 90.94412331, TOP 99.0565164); 5.26 (BOTTOM 2.94588064, HILLSLOPE 1.041078654, MAX_EFFECT 85.02202643, TOP 89.21565971); 5.17 (BOTTOM 5.256543605, HILLSLOPE 0.944714137, MAX_EFFECT 88.2231405, TOP 97.0813666).

In turn, `Cn1ncc2c(NCCn3cccn3)nc(Nc3ccc(F)c(F)c3)nc21` had a PXC50 (MAX_EFFECT 33.72921615) below 4, a PXC50 (MAX_EFFECT 37.33905579) below 4 and a PXC50 (MAX_EFFECT 41.9729207) below 4.

Turning to `Cn1ncc2c(NCC3CCOC3)nc(Nc3ccc(F)c(F)c3)nc21` (stereo not drawn), the PXC50 runs as follows: (BOTTOM 0.0, HILLSLOPE 0.829006149, MAX_EFFECT 88.54961832, TOP 100.0) 4.89; (BOTTOM 5.170404417, HILLSLOPE 0.914601234, MAX_EFFECT 86.40350877, TOP 102.339634) 4.72; (BOTTOM -0.903989981, HILLSLOPE 0.887117975, MAX_EFFECT 86.41509434, TOP 97.82602818) 4.97.

With `NCC1Cc2cc(-c3nccc(N4CCC(O)CC4)n3)cc(Cl)c2O1` (stereo not drawn), the PXC50 by setting is: (BOTTOM 2.296775574, HILLSLOPE 1.512300698, MAX_EFFECT 82.17821782, TOP 96.63760695) 4.5; (BOTTOM 6.226174125, HILLSLOPE 1.41403245, MAX_EFFECT 85.50724638, TOP 100.0) 4.49; (BOTTOM -3.72600926, HILLSLOPE 1.42983, MAX_EFFECT 83.15412186, TOP 100.0) 4.35.

On to `COC1CCCCC1Nc1nc(Nc2ccc(F)c(F)c2)nc2c1cnn2C` (stereo not drawn), for which the PXC50 (BOTTOM 6.09090205, HILLSLOPE 1.180798676, MAX_EFFECT 57.89473684, TOP 61.13511107) came to 4.92; the PXC50 (MAX_EFFECT 49.43396226) was below 4; the PXC50 (MAX_EFFECT 49.87277354) is below 4.

Take `Cc1nn(C)c(C)c1CCn1cncc1-c1ccc2c(c1)CC(C)N2C` (stereo not drawn): the PXC50 runs as follows: (BOTTOM 5.604710013, HILLSLOPE 1.073782549, MAX_EFFECT 50.43327556, TOP 78.0664514) 4.19; (MAX_EFFECT 34.22818792) below 4; (MAX_EFFECT 37.5) below 4; (MAX_EFFECT 42.63038549) below 4; (MAX_EFFECT 45.23364486) below 4.

With `Cn1cccc1C1CCCCCN1C(=O)c1ccc(NC2CC2)nc1` (stereo not drawn), the PXC50 by setting is: (BOTTOM 0.111908338, HILLSLOPE 1.39754326, MAX_EFFECT 51.12651646, TOP 100.0) 4.03; (BOTTOM 4.752718183, HILLSLOPE 1.435645002, MAX_EFFECT 69.44444444, TOP 100.0) 4.25; (BOTTOM 4.940186034, HILLSLOPE 1.180279811, MAX_EFFECT 63.75838926, TOP 100.0) 4.18; (MAX_EFFECT 37.16108453) below 4; (MAX_EFFECT 39.73128599) below 4.
